According to PubChem BioAssay (NCATS):
Records with an inconclusive call do not appear. A number with no mark means an inactive call. Active and inactive are the calls of the source. The call rests on the fitted dose curve; in most records, active means well fitted inhibition curve with a large enough effect; inconclusive means small, poorly fitted or top-dose-only effect; inactive means flat fitted curve, though single readings scatter.

Assay: P-glycoprotein substrates identified in KB-8-5-11 adenocarcinoma cell line, qHTS therapeutic library screen (AID 1346987); further: nearly all actives have a fitted effect of over 65% in size
Settings: KB-8-5-11 (P-gp overexpressing) viability, CellTiter-Glo, 72 h; series mostly up to 44.5 µM; activity change, negative = cytotoxicity: at the top concentration
How it was run: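 In this qHTS, P-gp-rich KB-8-5-11 cells received library compounds across a concentration range. Viability was quantified by luminescence after 72 h at 37 degree C.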
On the % scale 0 is the no-effect control and ±100 the full control effect; potency means the concentration at half of the fitted maximal effect.

Structure (SMILES) | outcome | activity change, negative = cytotoxicity | Potency
CC(C)(O)C(=O)N1CCN(c2ccc(C(F)(F)F)c(C3=C(c4c[nH]c5ccccc45)C(=O)NC3=O)c2)CC1 | inactive | – | –
COc1ccc(C#Cc2ccc(C(=O)N3CCC[C@@H](O)C3)c(F)c2)cc1 | – | -33.3% | –
C[C@]12CC[C@@H]3c4ccc(OS(=O)(=O)O)cc4CC[C@H]3[C@@H]1CCC2=O | – | -5.84% | –
CCn1c(-c2nonc2N)nc2c(C#CCO)ncc(OCCCN)c21 | inactive | – | –
Nc1nc(NC2CC2)cc(-c2cccc(Cl)c2Cl)n1 | – | – | 6.51 µM (active)
O=C(Nc1ccc(C(O)(C(F)(F)F)C(F)(F)F)cc1)c1ccc(C(F)(F)F)cc1 | – | – | 18.4 µM (active)
COc1cc(/C=N\NC(=O)c2ccc3c(c2)OCO3)ccc1OCc1ccccc1 | – | -26.8% | –
O=C(NNc1nc2cc(F)ccc2n2cccc12)c1cnccn1 | – | – | 2.31 µM (active)
COCCNCc1ccc(-c2cc3nccc(Oc4ccc(NC(=O)C5(C(=O)Nc6ccc(F)cc6)CC5)cc4F)c3s2)nc1 | – | – | 4.61 µM (active)
O=C(NC1CCN(CCCCC2(C(=O)NCC(F)(F)F)c3ccccc3-c3ccccc32)CC1)c1ccccc1-c1ccc(C(F)(F)F)cc1 | – | – | 20.6 µM (active)
CC(C)S(=O)(=O)Nc1ccc(F)c(C(=O)c2c[nH]c3ncc(-c4cccnc4)cc23)c1F | – | -6.3% | –
CC(C)c1c(O)ccc2c1CC[C@H]1C(C)(C)CCC[C@]21C | – | -18.1% | –
CCC[C@@]1(CCc2ccccc2)CC(O)=C([C@H](CC)c2cccc(NS(=O)(=O)c3ccc(C(F)(F)F)cn3)c2)C(=O)O1 | – | -1.6% | –
C/C=C(\C)C(=O)OC1C=C(C)CC(OC(=O)c2ccc(O)cc2)C2C1(C)CCC2(O)C(C)C (centres undefined) | – | -21.9% [at 17.3 µM] | –
Cn1cc(-c2ccc(S(=O)(=O)n3ccc(/C=C/C(=O)Nc4ccccc4N)c3)cc2)cn1 | – | – | 2.59 µM (active)
C/C(=C\CO[C@@H]1O[C@H](CO[C@H]2OC[C@](O)(CO)[C@H]2O)[C@@H](O)[C@H](O)[C@H]1O)C(C)(C)O | inactive [at 17.3 µM] | – | –
C=C1C(=O)OC2C=C(C)CC/C=C(\CO)CC(O)C12 (centres undefined) | inactive | – | –
C[C@H](/C=C/[C@H](C)C(C)(C)O)[C@H]1CC[C@H]2/C(=C/C=C3C[C@@H](O)C[C@H](O)C3)CCC[C@]12C | – | – | 8.2 µM (active)
CCCC(Nc1nc(-c2ccc(NC(=O)NCC)c(OC)c2)ncc1C)c1cccnc1 (centres undefined) | – | – | 1.16 µM (active)
CC(=O)OC1CC2(C)C(CCC(C)C23Cc2c(O)cc(CO)c(C=O)c2O3)C(C)(C)C1O (centres undefined) | – | -15.3% [at 17.3 µM] | –

Structure (SMILES) | outcome | activity change, negative = cytotoxicity | Potency
NS(=O)(=O)c1ccc(NC(=O)Nc2ccc(F)cc2)cc1 | – | -0.748% | –
CN1CCC(NC(=O)c2cc(-c3c(O)cc(O)cc3Oc3ccc([N+](=O)[O-])cc3)on2)CC1 | – | – | 11.6 µM (active)
CN(c1ccc(NC(=O)Nc2ccccc2)cc1)S(=O)(=O)c1cnn(-c2ccc(F)cc2)c1 | – | – | 11.6 µM (active)
O=c1cc(NCCCN[C@@H]2CCOc3c(Br)cc(Br)cc32)[nH]c2ccsc12 | – | -12.4% | –
O=C1Cc2c([nH]c3ccc(Br)cc23)-c2ncccc2N1 | – | -6.51% | –
CC(=O)O[C@@H]1C[C@@]2(C)C(CC[C@]3(C)C2CC=C2C4CC(C)(C)CC[C@]4(C(=O)O)CC[C@]23C)C(C)(C)[C@H]1O (some centres undefined) | – | -14.5% [at 17.3 µM] | –
Cc1c(C(=O)Nc2ccc(N3CCC(N4CCOCC4)CC3)c(C#N)c2)cnn1-c1ccc(Cl)cc1 | – | – | 0.82 µM (active)
CC(C)(Cc1ccccc1)NCC(O)c1ccc(O)c(NS(C)(=O)=O)c1 (centres undefined) | – | -0.935% | –
CCC(CC)C(c1ccc(Nc2nc3ccccc3s2)cc1)n1cncn1 (centres undefined) | – | – | 23.1 µM (active)
C=C(C(=O)OC)[C@@H]1CC=C2C=CC(=O)[C@H](C)[C@@]2(C)C1 | – | -19.9% | –
COc1cc2c(cc1OC)CN(C(=O)/C=C/c1c(-c3ccccc3)n(C)c3ncccc13)CC2 | – | – | 20.6 µM (active)
C=C1CC2[C@@]3(C)C=CC(=O)C(C)(C)C3=C(O)C(=O)[C@@]2(C)C2(C(=O)OC)C(=O)C(C)OC(=O)[C@@]12C (some centres undefined) | – | – | 8.93 µM (active)
CCCCC1CCC(c2nc(-c3ccncc3)no2)CC1 (centres undefined) | – | -24% | –
Cc1cc(-c2cnc(N)c3c(-c4ccc5scnc5c4)csc23)n(C)n1 | – | – | 8.2 µM (active)
C/C=C(/C)C(=O)OC1CC(C)(C)CC2C3=CCC4C5(C)CCC(O[C@@H]6O[C@H](C(=O)O)[C@@H](O)[C@H](O)[C@H]6O[C@@H]6O[C@H](CO)[C@H](O)[C@H](O[C@@H]7OC[C@H](O)[C@H](O)[C@H]7O[C@@H]7O[C@H](CO)[C@@H](O)[C@H](O)[C@H]7O)[C@H]6O)C(C)(C)C5CCC4(C)C3(C)C(O)C(O)C12CO (some centres undefined) | – | -17.3% [at 9.29 µM] | –
CCN(CC)C(=O)c1ccc(Nc2nc(OCC3CCCCC3)c3[nH]cnc3n2)cc1 | – | – | 18.4 µM (active)
CC(C)(S)C(=O)N[C@@H](CS)C(=O)O | – | – | inactive
NC(=O)N1CCC(CC(=O)N2CCC(C3c4ncc(Br)cc4CCc4cc(Cl)cc(Br)c43)CC2)CC1 (centres undefined) | – | – | 18.4 µM (active)
COc1ccc(CNc2nc(N(CCO)CCO)nc3c2ncn3C(C)C)cc1 | – | – | 5.8 µM (active)
